What all share (assay): NCI-60 one-dose screen, 48 h (100 = growth as untreated, 0 = no growth, -100 = all killed)
For one experiment, the system named is NCI-H23 lung. To be noted: 10 µM unless noted.
A further experiment relates to NCI-H226 lung. To be noted: 10 µM unless noted.
A further experiment concerns NCI-H322M lung. To be noted: 10 µM unless noted.
In the next experiment the test system is HOP-62 NSCLC. To be noted: 10 µM unless noted.
Another experiment relates to NCI-H460 lung. To be noted: 10 µM unless noted.
The subject of the next experiment is HOP-92 NSCLC. To be noted: 10 µM unless noted.
The subject of a further experiment is NCI-H522 lung. To be noted: 10 µM unless noted.
For the next experiment, the system named is A549/ATCC NSCLC. To be noted: 10 µM unless noted.
For the next experiment, the system named is 786-0 renal. To be noted: 10 µM unless noted.
A further experiment concerns COLO 205 colon. To be noted: 10 µM unless noted.
A further experiment deals with DU-145 prostate. To be noted: 10 µM unless noted.
Another experiment relates to K-562 leukemia. To be noted: 10 µM unless noted.
For a further experiment, the system named is MALME-3M melanoma. To be noted: 10 µM unless noted.
Another experiment relates to MDA-MB-231 breast. To be noted: 10 µM unless noted.
Another experiment deals with RXF 393 renal. To be noted: 10 µM unless noted.
The test system of a further experiment is SF-268 CNS. To be noted: 10 µM unless noted.
For the next experiment, the system named is SF-295 CNS. To be noted: 10 µM unless noted.
The next experiment relates to SF-539 CNS. To be noted: 10 µM unless noted.
In a further experiment the test system is UACC-257 melanoma. To be noted: 10 µM.
A further experiment has as its system M14 melanoma. To be noted: 10 µM unless noted.

The panel holds about 83,000 compounds, 20% with a hit somewhere; the sample as a whole holds those more often.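 Results are percent growth after 48 hours of single-concentration exposure. 100 means growth as in untreated cells, lower positive values show inhibition; negative values down to -100 show cell death.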 Unmarked numbers belong to inactive results. Calls of active or inactive are those of the source. Rule for the calls: active = growth percent below 10; inactive = the rest.

With `O=C1[C@@H]2Cc3c([nH]c4ccccc34)[C@H](c3c(Cl)cccc3Cl)N2C(=O)CN1C1CCN(Cc2c(F)cccc2F)CC1`, the growth in the experiment with NCI-H23 lung is 92.9%; in the experiment with NCI-H226 lung, 78.7%; with NCI-H322M lung it was 89.1%; in the experiment on HOP-62 NSCLC, 92.9%; with NCI-H460 lung, 55.6%; in the experiment with HOP-92 NSCLC, 75.9%. The growth is 93% in the experiment on NCI-H522 lung; 92.3% in the experiment with A549/ATCC NSCLC; 99.2% with 786-0 renal; 90.6% in the experiment with COLO 205 colon; 58.8% in the experiment on DU-145 prostate; 66.3% in the experiment with K-562 leukemia. For the same compound, the growth in the experiment with MALME-3M melanoma was 64.9%; in the experiment with MDA-MB-231 breast, 69%; in the experiment with RXF 393 renal it was 65.4%; with SF-268 CNS, 76.1%; with SF-295 CNS, 101%; with SF-539 CNS, 52.2%. Moreover, the growth was 99.1% in the experiment with UACC-257 melanoma and 75.2% with M14 melanoma.

Take `C=C(C)[C@@H]1CC[C@]2(C)[C@H](CC=C3[C@@H]4CC(C)(C)CC[C@]4(C(=O)NCC#CCN4CCN(C)CC4)CC[C@]32C)[C@@]1(C)CCC#N`: the growth with NCI-H23 lung was 79.4%; in the experiment with NCI-H226 lung it was 86.7%; with NCI-H322M lung, 85.8%; with HOP-62 NSCLC it was 81.3%; in the experiment with NCI-H460 lung it was 10.7%; in the experiment on HOP-92 NSCLC it was 13%. Besides, the growth was 78.3% in the experiment on NCI-H522 lung; 52.9% with A549/ATCC NSCLC; 52.3% with 786-0 renal; 86.6% in the experiment on COLO 205 colon; 63.4% in the experiment on DU-145 prostate; -7.15% (active) in the experiment with K-562 leukemia. Moreover, the growth was 34.6% with MALME-3M melanoma; 47.8% in the experiment with MDA-MB-231 breast; 53.7% with RXF 393 renal; 65.4% in the experiment with SF-268 CNS; 70.5% with SF-295 CNS; 87.7% with SF-539 CNS. The growth was 91.3% in the experiment on UACC-257 melanoma and -63.7% (active) in the experiment with M14 melanoma.

For `COc1ccc(Cn2cc3c(c2-c2ccccc2)CCCc2cnoc2-3)cc1[N+](=O)[O-]`, the growth in the experiment with NCI-H23 lung is 74.8%; in the experiment on NCI-H226 lung, 66.6%; in the experiment with NCI-H322M lung, 96.2%; in the experiment on HOP-62 NSCLC, 68.6%; in the experiment with NCI-H460 lung, 56.4%; in the experiment with HOP-92 NSCLC it was 62.7%. Further, the growth in the experiment on NCI-H522 lung is 58.2%; with A549/ATCC NSCLC, 66.7%; with 786-0 renal it was 87.6%; with COLO 205 colon it was 46.8%; in the experiment with DU-145 prostate, 84.2%; with K-562 leukemia, 17.8%. For the same compound, the growth in the experiment with MALME-3M melanoma is 60.5%; in the experiment with MDA-MB-231 breast it was 75.2%; in the experiment on RXF 393 renal it was 49.6%; in the experiment on SF-268 CNS, 78.5%; in the experiment with SF-295 CNS, 69.5%; in the experiment on SF-539 CNS, 70.5%. Also, the figures for the growth in the experiment on UACC-257 melanoma and with M14 melanoma were 75.3% and 51%, respectively.

`CC(C)c1nn(-c2ccccc2)c(N2CCCCC2)c1/C=N/NC(N)=S`: the growth in the experiment with NCI-H23 lung is 90.9%; in the experiment with NCI-H226 lung, 88.2%; in the experiment on NCI-H322M lung, 82.3%; in the experiment with HOP-62 NSCLC, 101%; in the experiment with NCI-H460 lung it was 96.5%; in the experiment on HOP-92 NSCLC, 64.6%. In addition, the growth in the experiment on NCI-H522 lung was 86.1%; in the experiment on A549/ATCC NSCLC, 79.2%; in the experiment on 786-0 renal it was 101%; in the experiment on COLO 205 colon, 97%; in the experiment on DU-145 prostate, 95.3%; in the experiment on K-562 leukemia, 82.9%. The growth in the experiment with MALME-3M melanoma is 104%; in the experiment with MDA-MB-231 breast it was 107%; in the experiment with RXF 393 renal, 75.5%; in the experiment with SF-268 CNS, 88%; with SF-295 CNS, 77.6%; in the experiment with SF-539 CNS it was 88.7%. Moreover, the growth in the experiment on UACC-257 melanoma was 106%; with M14 melanoma, 113%.

As to `COc1cc(/C=C/C(=O)c2ccc(N3CCN(C)CC3)cc2)ccc1F`, the growth in the experiment on NCI-H23 lung is 84.4%; in the experiment on NCI-H226 lung, 67.3%; in the experiment on NCI-H322M lung, 84.2%; in the experiment on HOP-62 NSCLC, 86.4%; in the experiment with NCI-H460 lung it was 102%; in the experiment on HOP-92 NSCLC, 54.3%. Moreover, the growth in the experiment on NCI-H522 lung is 97.2%; in the experiment with A549/ATCC NSCLC it was 76.7%; in the experiment on 786-0 renal, 88.4%; with COLO 205 colon, 64.9%; with DU-145 prostate, 88.3%; in the experiment with K-562 leukemia it was 7.19% (active). In addition, the growth was 103% in the experiment on MALME-3M melanoma; 103% in the experiment with MDA-MB-231 breast; 98.2% with RXF 393 renal; 97.8% in the experiment with SF-268 CNS; 92.5% with SF-295 CNS; 65.6% in the experiment with SF-539 CNS. Besides, the growth was 89.8% with UACC-257 melanoma and 73.6% in the experiment with M14 melanoma.

Consider `CCCCCCCCNC(=O)c1ccc(Cn2c(CCCC)nc3c(N)nc4ccccc4c32)cc1`, for which the growth in the experiment on NCI-H23 lung is 38.8%; in the experiment on NCI-H226 lung, 87.7%; in the experiment with NCI-H322M lung it was 85.3%; in the experiment on HOP-62 NSCLC, 75.5%; in the experiment with NCI-H460 lung, 3.61% (active); in the experiment with HOP-92 NSCLC, 26.2%. The growth was -50.4% (active) in the experiment with NCI-H522 lung; 57.7% with A549/ATCC NSCLC; -78.3% (active) with 786-0 renal; -8.18% (active) with COLO 205 colon; 27.7% with DU-145 prostate; -59.9% (active) in the experiment with K-562 leukemia. Further, the growth is -82.9% (active) with MALME-3M melanoma; -71.6% (active) in the experiment on MDA-MB-231 breast; 23.3% in the experiment with RXF 393 renal; 53.7% in the experiment on SF-268 CNS; -80.8% (active) in the experiment on SF-295 CNS; -87.1% (active) in the experiment with SF-539 CNS. The growth in the experiment with UACC-257 melanoma was -70.3% (active); in the experiment on M14 melanoma it was -80.4% (active).

For `C#C[C@]1(O)CC[C@H]2[C@@H]3CC=C4c5sc(Nc6ccncc6)nc5CC[C@]4(C)[C@H]3CC[C@@]21C`, the growth is 2.43% (active) in the experiment on NCI-H23 lung; -4.76% (active) with NCI-H226 lung; 31.7% with NCI-H322M lung; -42.3% (active) with HOP-62 NSCLC; 4.53% (active) in the experiment with NCI-H460 lung; 4.3% (active) in the experiment with HOP-92 NSCLC. In addition, the growth in the experiment with NCI-H522 lung is -37% (active); with A549/ATCC NSCLC, -14.7% (active); in the experiment with 786-0 renal it was -60.2% (active); with COLO 205 colon, -46.9% (active); in the experiment on DU-145 prostate it was 21%; in the experiment with K-562 leukemia it was 2.23% (active). For the same compound, the growth in the experiment with MALME-3M melanoma is -71.1% (active); with MDA-MB-231 breast, 21.7%; in the experiment with RXF 393 renal, -62.9% (active); in the experiment on SF-268 CNS it was -15.9% (active); with SF-295 CNS, -70.8% (active); in the experiment on SF-539 CNS, -61.1% (active). Further, the growth is -44.3% (active) with UACC-257 melanoma and -49.7% (active) in the experiment with M14 melanoma.

In the case of `IP(CCCCCCCCCCSc1n(Cc2ccc3ccccc3c2)c(-c2ccccc2)c(-c2ccccc2)[n+]1Cc1ccc2ccccc2c1)(c1ccccc1)(c1ccccc1)c1ccccc1`, the growth with NCI-H23 lung was -66.2% (active); in the experiment on NCI-H226 lung, -55.2% (active); in the experiment with NCI-H322M lung, -68.4% (active); in the experiment on HOP-62 NSCLC, -59.1% (active); in the experiment with NCI-H460 lung, -63.4% (active); with HOP-92 NSCLC, -77.8% (active). Besides, the growth with NCI-H522 lung is -61.8% (active); with A549/ATCC NSCLC it was -55% (active); with 786-0 renal, -56.2% (active); with COLO 205 colon, -55.2% (active); with DU-145 prostate it was -69.6% (active); with K-562 leukemia, -46.4% (active). The growth was -70.5% (active) with MALME-3M melanoma; -63.7% (active) in the experiment with MDA-MB-231 breast; -35.6% (active) with RXF 393 renal; -54.6% (active) in the experiment on SF-268 CNS; -77.6% (active) in the experiment with SF-295 CNS; -66.7% (active) in the experiment on SF-539 CNS. Besides, the growth was -55.8% (active) in the experiment on UACC-257 melanoma and -61.2% (active) in the experiment on M14 melanoma.

The values above are taken from PubChem BioAssay (NCI).
